The values below come from PubChem BioAssay (NCI).

Structures are written as SMILES. Compounds without any hit were thinned out: in the full panel of roughly 83,000, 20% have a hit.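 Assay: single dose, 48 h. Readout: percent growth (0 = no net growth; negative = cell death). Active: <10.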 A number with no mark means an inactive call. Active and inactive are the calls of the source.

The subject of this test is NCI-H322M lung. In words: NCI-60 one-dose screen, 48 h (100 = growth as untreated, 0 = no growth, -100 = all killed). Conditions: 10 µM unless noted.
For the molecule `COc1cc2[nH]c(C(=O)c3cc(OC)c(OC)c(OC)c3)c(N)c2cc1C#CC1CC1`, the growth was 52.7%.

Regarding `COc1cc2c(cc1OC)C(=O)/C(=C/c1cc(-c3ccc4c(c3)OCO4)n[nH]1)C2`, the growth was -5.69% (active).

In the case of `NS(=O)(=O)c1ccc(CCNC(=O)/C=C/c2ccc(Cl)cc2)cc1`, the growth was 107%.

Turning to `C/C(=N/NC(N)=S)C(=O)O`, the growth was 103%.

As for `Cc1ccc(-c2ccc(Nc3ccccc3)nn2)cc1S(N)(=O)=O`, the growth is 108%. With `CCC(c1ccc(OC)cc1)C(CC)c1ccc(O)c(CN2CCCCC2)c1` (stereo not drawn), the growth is 70.7%. In the case of `COc1cc(-c2cc(-c3nc4ccc(F)cc4[nH]3)[nH]n2)cc(OC)c1OC`, the growth is 48.7%. As for `COc1cccc(NC(=O)c2sc3nc4c(cc3c2N)C(=O)CCC4)c1`, the figure is 56.5%; as for `NC1(N)C=CC2=C(C=C1)C1(N)C3=C(C=CC(N)(N)C=C3)N2C2(N)C3=C(C=CC(N)(N)C=C3)N1C1=C2C=CC(N)(N)C=C1`, 99.8%.

In the case of `COc1ccc(-c2nc3ccccn3c2-c2nc3ccc(Cl)cc3[nH]2)cc1`, the growth was 103%.

For `O=c1c(CNc2ccc(S(=O)(=O)Nc3nccs3)cc2)coc2ccccc12`, the growth was 87.6%. Consider `CN1CCN(c2nc(-c3cccc4ccccc34)nc3sc4c(c23)CCCCCC4)CC1`, for which the growth is 104%. With `COc1ccc2nc(-c3cc(-c4cc(OC)c(OC)c(OC)c4)n[nH]3)[nH]c2c1`, the growth was 31.1%.

In the case of `COc1cccc(-c2nn(-c3ccccc3)cc2-c2ccnc(NCCNS(=O)(=O)c3ccc(Cl)cc3)c2)c1`, the growth was 63.8%. Regarding `O=S(=O)(NCCNc1cc(-c2cn(-c3ccccc3)nc2-c2cccc(O)c2)ccn1)c1ccc(C(F)(F)F)cc1`, the growth is 75.3%.

For `Cc1cc(C)c(NC(=O)c2sc3nc4c(cc3c2N)CCCC4)c(C)c1`, the growth was 88.7%.

For `C/C(=N\Nc1cc(C)c2ccccc2n1)c1ccccn1`, the growth was -2.12% (active).

Regarding `C=C1C(=O)O[C@H]2[C@H]1CC/C(Cn1cc(-c3ccc(OC)cc3)nn1)=C\CC[C@@]1(C)O[C@@H]21`, the growth is 88.7%. As for `COC(=O)[C@]12CC[C@@H](C)[C@H](C)[C@@H]1C1=CC[C@@H]3[C@@]4(C)C[C@@H](OC(C)=O)[C@H](OC(C)=O)[C@@](C)(COC(C)=O)[C@@H]4[C@H](O)C[C@@]3(C)[C@]1(C)CC2`, the figure is 34.6%; as for `COc1cccc(-c2nn(-c3ccccc3)cc2-c2ccnc(NCCCNS(=O)(=O)c3ccc(Cl)cc3)c2)c1`, 66.8%. As to `O=c1c(CNc2ccc(S(=O)(=O)Nc3ncccn3)cc2)coc2ccccc12`, the growth is 97.1%. In the case of `COc1ccc(-c2cc(/C=C/C(=O)c3ccc(OC)c(OC)c3)[nH]n2)cc1`, the growth is 26.1%. On to `C#Cc1cc2c(N)c(C(=O)c3cc(OC)c(OC)c(OC)c3)[nH]c2cc1OC`, for which the growth was 43.2%. On to `O=S(=O)(NCCNc1cc(-c2cn(-c3ccccc3)nc2-c2cccc(O)c2)ccn1)c1ccc(F)cc1`, for which the growth was 58.7%.

Consider `c1ccc2[nH]c(-c3cc(-c4ccc5c(c4)OCO5)n[nH]3)nc2c1`, for which the growth was 67.1%. Consider `COc1cccc(-c2nn(-c3ccccc3)cc2-c2ccnc(NCCCNS(=O)(=O)c3cccc(F)c3)c2)c1`, for which the growth was 53.9%. Take `COc1cc(-c2cc(-c3nc4cc(Cl)c(Cl)cc4[nH]3)[nH]n2)cc(OC)c1OC`: the growth is 92.3%.

For the molecule `Oc1cc(/C=C/c2nc(N3CCOCC3)c3cc(Cl)c(Cl)cc3n2)cc(O)c1O`, the growth was 113%. Consider `Cc1cc(Nc2ccc(F)cc2)nc(N2CCN(c3ccnc4cc(Cl)ccc34)CC2)n1`, for which the growth was 46.8%. Regarding `COc1ccc(/C=C/C(=O)NCC(C)O)cc1` (stereo not drawn), the growth is 94.5%. For `COc1ccc(-c2cc(/C=C/C(=O)c3ccc(N)cc3)[nH]n2)cc1`, the growth is 12.4%. As for `CSc1ccc(N(C)c2nc(C)nc3c2CCC3)cc1`, the growth is 57.4%. Consider `OCCNc1nc(Nc2ccc(Cl)c(Cl)c2)nc2ccccc12`, for which the growth was 71%. Take `COc1cc(-c2cc(-c3nc4ccccc4[nH]3)[nH]n2)cc(OC)c1OC`: the growth is 39.5%. As for `O=C1CCN2C(=O)Nc3ccccc3C2C1` (stereo not drawn), the growth was 95.8%.

Turning to `Cc1[c-]onc1C.Cc1[c-]onc1C.[Ag].[Ag].[NH-]S(=O)(=O)c1ccc(N=Nc2cc(N=Nc3ccc(S([NH-])(=O)=O)cc3)c3c(NC(=O)C(Cl)Cl)cccc3c2OC(=O)C(Cl)Cl)cc1`, the growth was 96%. With `Clc1ccc(Cn2cc(-c3nc4ccc(Br)nc4n3Cc3ccc(Cl)cc3)c3cccnc32)cc1`, the growth is 81.1%. With `COC(=O)[C@]12CC[C@@H](C)[C@H](C)[C@@H]1C1=CC[C@@H]3[C@@]4(C)C[C@@H](OC(C)=O)[C@H](O)[C@@](C)(COC(C)=O)[C@@H]4[C@H](O)C[C@@]3(C)[C@]1(C)CC2`, the growth is -92.6% (active).
